From PubChem
Most compounds without a hit are left out; they make up all but 10% or so of the library.
RORgamma inh – qHTS for inhibitors of ROR gamma transcriptional activity; 5.4% of 310,000 active; Drosophila S2 Gal4-RORgamma UAS-luciferase reporter, 20 h; Potency, µM (series often up to 53.6 µM), for the others: at the top dose activity change, negative = inhibition, actives largely listed as inhibitors; Nuclear receptor ROR-gamma (Mus musculus), P51450; also: % is scaled to controls: 0 for no effect and ±100 for the full control effect; nearly all actives have a fitted effect of over 60% in size
Target sequence (P51450 whole entry, looked up, the tested form may be a part): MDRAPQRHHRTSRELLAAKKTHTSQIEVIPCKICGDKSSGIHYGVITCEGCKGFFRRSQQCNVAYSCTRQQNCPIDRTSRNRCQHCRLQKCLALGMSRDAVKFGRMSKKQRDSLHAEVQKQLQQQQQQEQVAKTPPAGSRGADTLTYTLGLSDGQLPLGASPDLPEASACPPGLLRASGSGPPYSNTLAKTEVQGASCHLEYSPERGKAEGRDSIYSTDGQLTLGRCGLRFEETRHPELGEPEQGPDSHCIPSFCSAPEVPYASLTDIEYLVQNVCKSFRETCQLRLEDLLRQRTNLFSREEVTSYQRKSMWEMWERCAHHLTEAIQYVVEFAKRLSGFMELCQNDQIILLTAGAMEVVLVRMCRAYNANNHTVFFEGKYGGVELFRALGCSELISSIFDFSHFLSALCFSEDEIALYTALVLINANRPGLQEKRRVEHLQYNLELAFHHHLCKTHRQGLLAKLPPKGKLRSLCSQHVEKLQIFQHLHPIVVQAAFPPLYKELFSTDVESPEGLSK
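Luminescence from a UAS-regulated Photinus luciferase reporter in stably transfected Drosophila Schneider cells is measured; decreased signal marks ROR gamma inhibition. Fusion expression is induced by 700 uM copper sulfate for 20 hr.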
SW480 rerep – A quantitative high throughput screen for small molecules that induce DNA re-replication in SW480 colon adenocarcinoma cells; AID 624297, 2012; 1.8% of 340,000 active; Potency, µM (titrated, usually from 46.1 µM), inactives show top-dose re-replication activation, hits mostly activators; SW480 DNA re-replication, Hoechst DNA content imaging, 48 h; also: % of control where 0% means no effect; nearly all actives have a fitted effect of over 55% in size
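250 cells/well; 23 nL cpd via pin tool; 48 hr, 37 C, 5% CO2; Hoechst 40 min; imager read of total nuclear intensity, ex 405/em 500-530 nm.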
MCF10A rereplic – A quantitative high throughput screen for small molecules that induce DNA re-replication in MCF 10a normal breast cells; MCF 10A DNA re-replication, Hoechst nuclear intensity, 48 h; Potency, µM (highest dose often 46.1 µM), for inactives: top-dose activity, positive = re-replication, most hits filed as activators; 2.9% of 350,000 active; AID 624296, 2012; also: % of control where 0% means no effect; nearly all actives have a fitted effect of over 50% in size
KB-3-1 tox – qHTS assay for MDR1-selective chemotherapeutics: Primary screen using the parental adenocarcinoma cell KB-3-1; KB-3-1 viability, CellTiter-Glo ATP luminescence, 72 h; Potency, µM (series often up to 46.1 µM), most hits filed as cytotoxic; 1.4% of 400,000 active; AID 1347075, 2019; also: % is scaled to controls: 0 for no effect and ±100 for the full control effect; nearly all actives have a fitted effect of over 60% in size
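Here the drug-naive KB-3-1 line serves as comparator for MDR sub-line selectivity; cells received compound titrations, 72 h at 37 °C, then CellTiter-Glo readout.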
VP16 counter – VP16 counterscreen qHTS for inhibitors of ROR gamma transcriptional activity; Drosophila S2 Gal4-VP16 UAS-luciferase, luminescence, 20 h; Potency, µM (highest dose often 53.6 µM), without a hit: top-dose activity, negative = inhibition, actives largely listed as inhibitors; 3.5% of 310,000 active; AID 2546, 2010;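 also: Gal4-VP16 expression switched on by copper sulfate through the metallothionein promoter; % is scaled to controls: 0 for no effect and ±100 for the full control effect; nearly all actives have a fitted effect of over 50% in size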
KB-V1 cytotox – qHTS assay for MDR1-selective chemotherapeutics: Primary screen using the drug-selected MDR subline cells KB-V1 | KB-V1 MDR cells viability, CellTiter-Glo, 72 h | Potency, µM (series often up to 46.1 µM), most hits filed as cytotoxic | 3.4% of 400,000 active | AID 1347076, 2019; also: % is scaled to controls: 0 for no effect and ±100 for the full control effect; nearly all actives have a fitted effect of over 60% in size
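Following 72 h at 37 degrees C with compound, KB-V1 cell viability was read by CellTiter-Glo luminescence, medium being phenol-red-free DMEM plus 10% FBS; concentration-response parameters came from normalized, curve-fitted qHTS data.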
An asterisk follows results filed as active; i = inactive; ? = inconclusive; . = not tested or not shown; [ ] = remark or other dose. Calls follow the shape of the dose curve; as a rule, active = well fitted curve in the direction sought with a large enough effect; inconclusive = small, poorly fitted or top-dose-only effect, or another doubt; inactive = no such curve, though single readings can be large; an effect the other way counts as inactive or inconclusive. Potency is read from the fitted curve at half-maximal effect.

SMILES	RORgamma inh	SW480 rerep	MCF10A rereplic	KB-3-1 tox	VP16 counter	KB-V1 cytotox
N#Cc1c(NC(=O)c2cnccn2)sc2c1CCCC2	?	5.8µM*	?	?	?	16µM*
Cc1cccc(Cn2c(=O)n(-c3ccc(CC(=O)NCc4ccco4)cc3)c(=O)c3sccc32)c1	-8%	?	?	23µM*	-27%	?
CC1=C(C(=O)N(C(C)C)C(C)C)CC(CC(=O)NC(c2ccccc2)c2ccccc2)C(=O)N1CCCN1CCCC1=O (stereo not given)	.	.	.	i	.	i
Cc1ccccc1OCC(=O)Nc1ccc2[nH]ncc2c1	27%	20%	1%	i	?	i
CCCCCC(=O)Nc1nc(C)c(-c2csc(Nc3cc(Cl)ccc3OC)n2)s1	-8%	?	-12%	i	-1%	i
COc1cccc(N(C(=O)c2cnccn2)C(C(=O)NC2CCCCC2)c2ccc(Cl)cc2)c1 (stereo not given)	-18%	0%	2%	i	-5%	i
CCN(CC)CCn1c(-c2ccccc2)nc2c(NCc3ccccc3)nc(C)nc21	-34%	.	.	.	-4%	.
Cc1ccccc1CN(c1ccc(C(=O)N2CCc3ccccc3C2)cc1)S(C)(=O)=O	?	7%	?	10µM*	?	10µM*
Cc1cccc(C(=O)NNc2ncnc3c2cnn3-c2ccc(C)c(Cl)c2)c1	.	.	.	i	.	i
COCC(=O)Nc1nc2ccccc2s1	20%	1%	-5%	i	7%	i
Cc1cc(C)c2c(=O)cc(C(=O)Nc3ccc(C)c(Cl)c3)oc2c1	.	.	.	i	.	i
CCC(C)Sc1cccc(-c2nc3cnccn3c2NC2CCCCC2)c1 (stereo not given)	.	?	18µM*	?	.	?
O=C1CN(/N=C\c2ccc([N+](=O)[O-])o2)C(=O)N1	-22%[16.9 µM]	.	.	.	2%[17 µM]	.
C/C=C/c1ccc2c(c1)O[C@H](CN(C)CC1CCOCC1)[C@@H](C)CN([C@H](C)CO)S2(=O)=O	.	.	.	i	.	i
CC(C)NC(=O)C1(C)CCCCN1Cc1ccc(OCc2ccccc2)cc1 (stereo not given)	.	.	.	16µM*	.	?
Oc1ccc(-c2nnc(SCC3CCCCC3)o2)cc1	3.2µM*	2%	?	i	8.9µM*	i
COc1ccc(C(=O)CCS(=O)(=O)c2ccc(C)cc2)cc1	5.6µM*	?	?	i	10µM*	i
Cn1c(Cc2cccs2)n[nH]c1=S	?	3%	-2%	i	-4%	i
Cc1cccc(S(=O)(=O)c2c(N)n(Cc3ccco3)c3nc4ccccc4nc23)c1	-16%	18%	?	?	-7%	18µM*
COc1ccc2c(c1)OC(=O)CC2c1ccccc1C (stereo not given)	-11%[96.6 µM]	.	.	.	-2%[96.6 µM]	.
CCOc1ccc(-c2c[n+]3c(n2-c2ccccc2)CCCCC3)cc1	?	-8%	19%	5.8µM*	3.5µM*	?
Cc1[nH]c2ccccc2c1C(=O)CSC(=S)N(C)C1CCCCC1	45%	16%	13%	i	3%	i
Cc1ccc(S(=O)(=O)NCCC(=O)Nc2ccc(Cl)c(Cl)c2)cc1	32%	-3%	?	?	?	15µM*
CCc1ccccc1NC(=O)c1ccc2[nH]c(C)c(C)c2c1	.	.	.	i	.	i
Clc1ccc(Cc2nn3c(Cn4nnc5ccccc54)nnc3s2)cc1	?	-2%	13%	i	-11%	4.1µM*
SMILES	RORgamma inh	SW480 rerep	MCF10A rereplic	KB-3-1 tox	VP16 counter	KB-V1 cytotox
C/C(=C\C(=O)c1ccccc1)NNC(=O)c1ccc(Cl)cc1	7.1µM*	?	?	i	4.5µM*	i
CCOc1ccc(CCNC(=O)CCCc2nnc3n(C)c(=O)c4sccc4n23)cc1OCC	.	.	.	i	.	i
O=C(Nc1ccc2c(c1)OCO2)c1ccccc1	-19%	-9%	-3%	i	-3%	i
O=[N+]([O-])c1ccc(-[n+]2ccc3ccccc3c2)c([N+](=O)[O-])c1	.	?	?	4.6µM*	.	5.2µM*
COc1ccc(NS(=O)(=O)c2ccc3[nH]c4c(c3c2)CCCCC4)cc1	.	.	.	i	.	i
CN(C)CCNc1nc2sc3c(c2c(=O)n1Cc1ccccc1)CCCCC3	-5%	16%	18µM*	i	-14%	i
O=S(=O)(Nc1cccc(C(F)(F)F)c1)c1ccc(NS(=O)(=O)c2ccc3c(c2)OCCO3)cc1	.	.	.	i	.	i
COc1cc(C(=O)OCC(C)=O)ccc1OCc1c(C)noc1C	-32%	16µM*	21µM*	15µM*	0%	?
Nc1nc(N)nc(-c2cc(O)ccc2O)n1	.	?	?	?	.	i
COc1ccc(C2=Nn3c(nnc3-c3ccccc3F)SC2)cc1OC1CCCC1	.	?	?	8.2µM*	.	?
COc1ccc(C2=Nn3c(nnc3-c3ccccc3F)SC2)cc1OC1CCOC1 (stereo not given)	.	10µM*	?	2.1µM*	.	21µM*
CCOC(=O)C1=C(c2cccc(F)c2)NC(=S)NC1C (stereo not given)	14µM*	-11%	3%	i	?	i
Cc1oc(-c2ccc(C(=O)NCc3ccc(Cl)cc3)cc2)nc1CS(=O)(=O)c1ccccc1	.	.	.	i	.	i
Cc1ccc2nc(N3CC(=O)Nc4ccccc43)nc(-c3ccccc3)c2c1	?	18µM*	3.3µM*	i	?	?
Cc1ccc(S(=O)(=O)NCCC(=O)Nc2ccncc2)cc1C	.	0.65µM*	12%	i	.	i
COc1cccc(C(=O)Nc2ccc3nc(N4CCC(C)CC4)cc(C)c3c2)c1	.	.	.	?	.	i
O=C(NC1CCCCCCC1)C1c2ccccc2C(=O)N1Cc1cccs1 (stereo not given)	11%	22%	-2%	i	-13%	i
COc1ccc(-c2nn(-c3ccccc3)cc2/C=N/NC(=O)c2cccc(S(=O)(=O)Nc3ccccc3Cl)c2)cc1	1.8µM*	11%	3%	?	1.8µM*	i
C/C(CC(=O)NCc1ccc(F)cc1)=N\NC(N)=S	13µM*	13%	-8%	i	-25%	i
O=C(c1ccc2c3c(cccc13)CC2)C1CCCN(Cc2cccnc2)C1 (stereo not given)	2%	0%	-3%	i	10%	i
Cc1nc(N2CCN(C(=O)c3ccco3)CC2)c2c3c(sc2n1)CCCC3	-15%	-2%	2%	i	-1%	21µM*
